Assay results from the supplement of paper PMC11732987, “Enantioselective OTUD7B fragment discovery through chemoproteomics screening and high-throughput optimisation” (Communications Chemistry, 2025).

Legend:
Assay in all cases: log2 ratio of Biotin-Ahx-Ub-VS probe labelling (fragment/DMSO); higher = less target engagement (more negative = stronger competition), active = hit call of the paper (q ≤ 0.05, log2 ratio ≤ -1)
Details in all cases: compound concentration: 200 uM; treatment time: 3 h
USP19 = target: T1, USP19 (UniProt O94966)
T1 sequence (whole entry): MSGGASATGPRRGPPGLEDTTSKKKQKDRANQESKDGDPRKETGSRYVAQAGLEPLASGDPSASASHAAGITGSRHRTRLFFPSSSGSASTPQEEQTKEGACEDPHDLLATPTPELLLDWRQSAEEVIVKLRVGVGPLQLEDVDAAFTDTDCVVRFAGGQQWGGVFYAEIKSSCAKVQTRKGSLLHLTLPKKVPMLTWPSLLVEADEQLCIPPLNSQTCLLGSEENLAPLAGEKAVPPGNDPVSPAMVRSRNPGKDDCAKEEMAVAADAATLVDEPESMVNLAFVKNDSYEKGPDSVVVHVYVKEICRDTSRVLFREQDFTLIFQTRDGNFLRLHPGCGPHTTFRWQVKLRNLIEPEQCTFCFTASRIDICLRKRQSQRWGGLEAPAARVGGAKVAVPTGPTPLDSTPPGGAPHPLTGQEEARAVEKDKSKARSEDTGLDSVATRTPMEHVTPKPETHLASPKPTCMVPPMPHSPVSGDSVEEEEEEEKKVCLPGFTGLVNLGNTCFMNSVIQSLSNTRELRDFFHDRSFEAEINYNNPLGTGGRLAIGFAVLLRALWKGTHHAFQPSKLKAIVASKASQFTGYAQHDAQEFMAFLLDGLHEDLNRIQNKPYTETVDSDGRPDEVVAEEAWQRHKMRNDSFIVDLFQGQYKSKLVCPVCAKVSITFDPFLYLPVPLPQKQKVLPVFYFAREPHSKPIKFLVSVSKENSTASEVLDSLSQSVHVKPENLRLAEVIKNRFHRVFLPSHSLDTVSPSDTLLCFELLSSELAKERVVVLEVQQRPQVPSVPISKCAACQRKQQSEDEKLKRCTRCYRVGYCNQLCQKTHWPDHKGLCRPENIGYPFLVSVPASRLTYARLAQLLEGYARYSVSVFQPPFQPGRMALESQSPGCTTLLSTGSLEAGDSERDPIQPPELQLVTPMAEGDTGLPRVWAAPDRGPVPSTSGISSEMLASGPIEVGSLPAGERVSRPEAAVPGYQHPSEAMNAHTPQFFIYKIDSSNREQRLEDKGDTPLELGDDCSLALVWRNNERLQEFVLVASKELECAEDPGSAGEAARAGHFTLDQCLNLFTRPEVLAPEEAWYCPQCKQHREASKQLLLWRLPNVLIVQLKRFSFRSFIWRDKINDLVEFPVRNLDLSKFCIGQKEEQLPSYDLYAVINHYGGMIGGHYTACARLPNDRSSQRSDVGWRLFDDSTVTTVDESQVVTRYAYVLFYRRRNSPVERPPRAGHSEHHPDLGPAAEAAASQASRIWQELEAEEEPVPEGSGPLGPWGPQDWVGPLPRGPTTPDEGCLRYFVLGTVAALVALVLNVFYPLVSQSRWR
Procedure, shortened: (§1)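 Labelled DUBs from HEK293T lysate were NeutrAvidin-enriched, digested with LysC and trypsin, and run by diaPASEF LC-MS/MS. Before that, each 495 µg sample in Tris/CHAPS/IGEPAL buffer with protease inhibitors was treated in triplicate with fragment at 200 µM or vehicle for 3 h, then with Biotin-Ahx-Ub-VS at 0.5 µM final for 1 h. Values are average log2 ratios of fragment over vehicle by unpaired t-test, based on global-median-normalised Spectronaut label-free quantities from proteins with ≥2 unique peptides.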

USP22 = target: T2, USP22 (UniProt Q9UPT9)
T2 sequence (whole entry): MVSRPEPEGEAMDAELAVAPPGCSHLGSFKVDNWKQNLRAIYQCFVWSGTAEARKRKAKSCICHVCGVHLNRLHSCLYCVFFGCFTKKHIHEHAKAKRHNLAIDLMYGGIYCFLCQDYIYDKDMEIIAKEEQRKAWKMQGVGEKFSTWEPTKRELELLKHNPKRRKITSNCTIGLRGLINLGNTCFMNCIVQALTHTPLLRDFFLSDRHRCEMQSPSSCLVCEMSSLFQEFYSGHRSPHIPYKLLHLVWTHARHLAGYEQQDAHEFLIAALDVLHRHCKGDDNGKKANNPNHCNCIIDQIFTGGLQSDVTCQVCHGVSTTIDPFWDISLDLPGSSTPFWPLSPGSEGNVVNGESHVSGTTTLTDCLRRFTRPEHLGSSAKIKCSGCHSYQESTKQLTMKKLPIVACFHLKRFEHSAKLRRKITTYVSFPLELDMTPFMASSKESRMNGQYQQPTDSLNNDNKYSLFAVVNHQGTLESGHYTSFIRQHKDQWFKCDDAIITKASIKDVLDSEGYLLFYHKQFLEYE
Procedure, shortened: as §1

USP24 = USP24 (UniProt Q9UPU5)
Procedure, shortened: as §1

USP25 = target: T3, USP25 (UniProt Q9UHP3)
T3 sequence (whole entry): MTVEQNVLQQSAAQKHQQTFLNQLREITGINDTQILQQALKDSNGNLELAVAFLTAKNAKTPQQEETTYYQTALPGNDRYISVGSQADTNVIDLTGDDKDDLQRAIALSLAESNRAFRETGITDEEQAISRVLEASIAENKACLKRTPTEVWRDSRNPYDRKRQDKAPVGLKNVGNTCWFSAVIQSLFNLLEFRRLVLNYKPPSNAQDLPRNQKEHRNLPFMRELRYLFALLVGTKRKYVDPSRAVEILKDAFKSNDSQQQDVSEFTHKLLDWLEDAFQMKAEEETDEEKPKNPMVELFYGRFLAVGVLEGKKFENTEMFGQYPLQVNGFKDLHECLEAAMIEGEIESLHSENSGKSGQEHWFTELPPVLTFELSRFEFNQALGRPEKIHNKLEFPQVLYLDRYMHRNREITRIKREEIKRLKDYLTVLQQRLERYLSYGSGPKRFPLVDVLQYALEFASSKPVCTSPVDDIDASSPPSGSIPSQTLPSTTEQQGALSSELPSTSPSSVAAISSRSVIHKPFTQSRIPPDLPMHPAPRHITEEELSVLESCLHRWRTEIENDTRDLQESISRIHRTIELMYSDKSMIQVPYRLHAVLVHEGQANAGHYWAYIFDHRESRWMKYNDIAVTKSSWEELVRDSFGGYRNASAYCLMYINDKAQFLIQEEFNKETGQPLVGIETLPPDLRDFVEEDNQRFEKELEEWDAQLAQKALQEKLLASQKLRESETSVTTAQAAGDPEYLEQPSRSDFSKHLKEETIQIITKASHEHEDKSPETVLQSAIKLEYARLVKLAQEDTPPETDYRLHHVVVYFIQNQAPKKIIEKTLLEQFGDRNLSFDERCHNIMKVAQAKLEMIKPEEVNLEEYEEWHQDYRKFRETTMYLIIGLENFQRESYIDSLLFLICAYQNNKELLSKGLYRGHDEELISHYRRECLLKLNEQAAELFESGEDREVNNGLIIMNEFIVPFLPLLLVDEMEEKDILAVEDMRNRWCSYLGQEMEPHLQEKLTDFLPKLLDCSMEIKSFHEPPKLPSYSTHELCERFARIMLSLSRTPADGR
Procedure, shortened: as §1

USP28 = target: T4, USP28 (UniProt Q96RU2)
T4 sequence (whole entry): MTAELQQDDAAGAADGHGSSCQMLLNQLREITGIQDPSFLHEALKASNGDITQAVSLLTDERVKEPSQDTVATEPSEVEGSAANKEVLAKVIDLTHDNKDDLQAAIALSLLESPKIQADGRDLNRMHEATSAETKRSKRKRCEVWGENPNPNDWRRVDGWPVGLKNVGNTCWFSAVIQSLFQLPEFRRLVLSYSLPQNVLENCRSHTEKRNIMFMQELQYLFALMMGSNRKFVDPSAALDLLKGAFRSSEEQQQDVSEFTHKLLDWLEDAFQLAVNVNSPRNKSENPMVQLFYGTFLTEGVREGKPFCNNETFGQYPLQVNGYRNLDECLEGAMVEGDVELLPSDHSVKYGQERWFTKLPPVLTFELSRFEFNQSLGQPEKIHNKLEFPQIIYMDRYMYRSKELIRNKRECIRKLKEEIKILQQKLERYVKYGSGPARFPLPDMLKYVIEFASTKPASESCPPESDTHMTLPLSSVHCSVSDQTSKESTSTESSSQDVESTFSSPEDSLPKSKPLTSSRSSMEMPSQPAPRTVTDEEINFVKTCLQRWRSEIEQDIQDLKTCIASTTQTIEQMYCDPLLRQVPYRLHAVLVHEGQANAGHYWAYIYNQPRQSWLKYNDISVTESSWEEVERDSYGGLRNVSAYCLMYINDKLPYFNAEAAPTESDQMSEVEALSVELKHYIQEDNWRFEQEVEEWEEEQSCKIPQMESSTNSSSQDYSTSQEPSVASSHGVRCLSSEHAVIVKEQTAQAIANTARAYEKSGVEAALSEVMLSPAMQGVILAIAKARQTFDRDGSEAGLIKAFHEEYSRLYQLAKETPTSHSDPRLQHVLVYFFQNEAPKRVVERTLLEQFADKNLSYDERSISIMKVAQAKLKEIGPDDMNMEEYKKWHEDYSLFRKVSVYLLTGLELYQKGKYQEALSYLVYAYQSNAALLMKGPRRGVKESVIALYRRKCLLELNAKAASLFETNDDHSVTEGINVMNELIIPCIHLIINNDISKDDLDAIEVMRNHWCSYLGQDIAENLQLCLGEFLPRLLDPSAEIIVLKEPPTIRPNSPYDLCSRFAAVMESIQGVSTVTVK
Procedure, shortened: as §1

Measured: log2 ratio of Biotin-Ahx-Ub-VS probe labelling

Chain of USP24 (Q9UPU5 whole entry): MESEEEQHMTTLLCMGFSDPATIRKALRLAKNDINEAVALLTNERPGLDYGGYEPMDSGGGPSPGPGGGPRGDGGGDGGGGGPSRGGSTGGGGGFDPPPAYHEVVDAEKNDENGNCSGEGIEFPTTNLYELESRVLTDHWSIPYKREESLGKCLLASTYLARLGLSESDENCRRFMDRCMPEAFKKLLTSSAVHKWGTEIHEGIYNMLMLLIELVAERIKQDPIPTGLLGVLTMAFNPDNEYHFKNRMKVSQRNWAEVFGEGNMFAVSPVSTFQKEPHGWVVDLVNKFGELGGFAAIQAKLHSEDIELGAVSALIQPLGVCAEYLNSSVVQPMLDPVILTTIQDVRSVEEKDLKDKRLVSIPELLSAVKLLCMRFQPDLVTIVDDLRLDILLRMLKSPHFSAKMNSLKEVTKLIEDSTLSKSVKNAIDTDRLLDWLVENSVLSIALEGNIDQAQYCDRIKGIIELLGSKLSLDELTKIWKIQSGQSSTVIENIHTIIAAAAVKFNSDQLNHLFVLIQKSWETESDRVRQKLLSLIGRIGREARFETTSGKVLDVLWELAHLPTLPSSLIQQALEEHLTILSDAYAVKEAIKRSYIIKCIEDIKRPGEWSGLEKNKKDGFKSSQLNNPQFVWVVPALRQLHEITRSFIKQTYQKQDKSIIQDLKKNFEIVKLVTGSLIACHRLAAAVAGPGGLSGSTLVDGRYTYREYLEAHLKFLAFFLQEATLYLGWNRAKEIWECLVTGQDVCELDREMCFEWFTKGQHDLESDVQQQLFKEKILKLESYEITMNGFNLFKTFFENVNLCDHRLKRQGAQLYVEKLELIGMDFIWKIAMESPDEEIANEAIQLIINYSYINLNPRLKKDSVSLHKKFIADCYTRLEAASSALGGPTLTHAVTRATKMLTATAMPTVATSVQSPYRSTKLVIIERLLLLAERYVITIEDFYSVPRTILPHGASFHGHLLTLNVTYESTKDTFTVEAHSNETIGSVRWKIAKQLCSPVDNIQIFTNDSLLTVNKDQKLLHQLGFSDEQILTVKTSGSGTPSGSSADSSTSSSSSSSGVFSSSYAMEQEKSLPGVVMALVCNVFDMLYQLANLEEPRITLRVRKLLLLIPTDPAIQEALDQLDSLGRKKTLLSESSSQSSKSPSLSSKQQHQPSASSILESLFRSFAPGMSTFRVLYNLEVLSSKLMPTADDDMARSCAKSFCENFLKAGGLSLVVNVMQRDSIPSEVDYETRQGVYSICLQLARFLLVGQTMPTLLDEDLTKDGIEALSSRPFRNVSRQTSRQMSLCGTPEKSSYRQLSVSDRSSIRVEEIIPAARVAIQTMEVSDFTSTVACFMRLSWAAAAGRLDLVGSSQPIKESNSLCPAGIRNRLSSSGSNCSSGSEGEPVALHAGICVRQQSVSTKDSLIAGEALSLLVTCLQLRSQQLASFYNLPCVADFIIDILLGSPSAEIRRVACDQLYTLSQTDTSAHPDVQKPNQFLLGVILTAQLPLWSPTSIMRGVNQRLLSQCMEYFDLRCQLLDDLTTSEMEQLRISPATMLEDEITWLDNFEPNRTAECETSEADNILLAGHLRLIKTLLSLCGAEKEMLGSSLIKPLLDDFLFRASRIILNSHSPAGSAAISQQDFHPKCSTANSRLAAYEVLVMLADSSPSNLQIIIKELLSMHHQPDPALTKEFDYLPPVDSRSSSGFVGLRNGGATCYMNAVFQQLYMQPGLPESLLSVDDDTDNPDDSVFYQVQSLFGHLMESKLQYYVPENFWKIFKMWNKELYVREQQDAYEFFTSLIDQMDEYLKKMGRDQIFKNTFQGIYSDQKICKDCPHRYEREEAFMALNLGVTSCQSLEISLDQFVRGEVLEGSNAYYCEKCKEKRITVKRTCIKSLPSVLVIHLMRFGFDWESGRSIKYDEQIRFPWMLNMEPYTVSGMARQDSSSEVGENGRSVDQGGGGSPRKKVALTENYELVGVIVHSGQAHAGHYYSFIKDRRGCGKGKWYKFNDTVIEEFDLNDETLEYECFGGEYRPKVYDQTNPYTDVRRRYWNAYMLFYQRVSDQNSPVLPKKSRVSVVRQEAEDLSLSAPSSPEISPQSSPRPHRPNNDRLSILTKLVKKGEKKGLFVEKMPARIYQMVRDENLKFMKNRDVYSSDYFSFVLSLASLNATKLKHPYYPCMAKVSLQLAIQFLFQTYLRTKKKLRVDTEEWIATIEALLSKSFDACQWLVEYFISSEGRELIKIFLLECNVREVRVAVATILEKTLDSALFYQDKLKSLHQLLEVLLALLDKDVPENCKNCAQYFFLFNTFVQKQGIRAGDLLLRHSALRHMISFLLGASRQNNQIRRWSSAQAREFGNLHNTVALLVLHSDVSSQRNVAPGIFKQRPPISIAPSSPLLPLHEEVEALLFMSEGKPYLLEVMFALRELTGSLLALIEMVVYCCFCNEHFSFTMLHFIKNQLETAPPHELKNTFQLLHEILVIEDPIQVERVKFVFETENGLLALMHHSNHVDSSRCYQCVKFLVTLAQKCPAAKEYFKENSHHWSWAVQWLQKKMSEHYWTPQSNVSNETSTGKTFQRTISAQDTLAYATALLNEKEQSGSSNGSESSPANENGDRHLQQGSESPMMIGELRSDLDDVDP

O=C(CCl)NCc1cccc(N2CCCC2=O)c1
inactive: USP19 0.025 | USP22 0.303 | USP24 0.00291 | USP25 -0.383 | USP28 -0.252
